Assay results from ChEMBL document CHEMBL2218924, “A broad activity screen in support of a chemogenomic map for kinase signalling research and drug discovery” (Biochem J, 2013).

Experiments:
[1] = target: Insulin receptor (Homo sapiens) (UniProt P06213); settings: at 10 µM
[2] = target: Insulin receptor (Homo sapiens) (UniProt P06213); settings: at 1 µM
[3] = target: Insulin receptor (Homo sapiens) (UniProt P06213); settings: at 10 µM; remark: listed apart in the source
[4] = target: Interleukin-1 receptor-associated kinase 1 (Homo sapiens) (UniProt P51617); settings: at 1 µM
Sequence of Interleukin-1 receptor-associated kinase 1 (Homo sapiens) (P51617 whole entry, looked up): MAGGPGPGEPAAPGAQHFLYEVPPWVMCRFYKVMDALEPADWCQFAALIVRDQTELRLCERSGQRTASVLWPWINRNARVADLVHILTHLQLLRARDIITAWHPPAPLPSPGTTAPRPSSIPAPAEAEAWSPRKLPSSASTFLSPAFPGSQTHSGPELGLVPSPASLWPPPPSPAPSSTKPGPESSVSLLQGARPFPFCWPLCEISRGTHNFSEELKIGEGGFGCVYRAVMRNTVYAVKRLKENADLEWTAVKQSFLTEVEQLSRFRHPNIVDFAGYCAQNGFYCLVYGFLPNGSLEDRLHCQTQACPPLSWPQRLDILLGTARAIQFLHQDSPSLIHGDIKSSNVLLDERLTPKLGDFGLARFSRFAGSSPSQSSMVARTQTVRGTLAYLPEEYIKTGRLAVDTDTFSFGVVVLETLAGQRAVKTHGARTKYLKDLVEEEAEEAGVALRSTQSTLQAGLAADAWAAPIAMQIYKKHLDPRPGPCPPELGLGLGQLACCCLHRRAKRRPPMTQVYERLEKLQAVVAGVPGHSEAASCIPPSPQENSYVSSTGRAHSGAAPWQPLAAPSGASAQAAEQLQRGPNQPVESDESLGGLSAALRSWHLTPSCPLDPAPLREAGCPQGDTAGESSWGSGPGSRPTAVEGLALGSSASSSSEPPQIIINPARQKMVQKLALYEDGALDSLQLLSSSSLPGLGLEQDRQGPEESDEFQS

[5] = target: Interleukin-1 receptor-associated kinase 1 (Homo sapiens) (UniProt P51617); settings: at 10 µM
[6] = target: T1, Interleukin-1 receptor-associated kinase 4 (Homo sapiens) (UniProt Q9NWZ3); settings: at 1 µM
T1 sequence (whole entry): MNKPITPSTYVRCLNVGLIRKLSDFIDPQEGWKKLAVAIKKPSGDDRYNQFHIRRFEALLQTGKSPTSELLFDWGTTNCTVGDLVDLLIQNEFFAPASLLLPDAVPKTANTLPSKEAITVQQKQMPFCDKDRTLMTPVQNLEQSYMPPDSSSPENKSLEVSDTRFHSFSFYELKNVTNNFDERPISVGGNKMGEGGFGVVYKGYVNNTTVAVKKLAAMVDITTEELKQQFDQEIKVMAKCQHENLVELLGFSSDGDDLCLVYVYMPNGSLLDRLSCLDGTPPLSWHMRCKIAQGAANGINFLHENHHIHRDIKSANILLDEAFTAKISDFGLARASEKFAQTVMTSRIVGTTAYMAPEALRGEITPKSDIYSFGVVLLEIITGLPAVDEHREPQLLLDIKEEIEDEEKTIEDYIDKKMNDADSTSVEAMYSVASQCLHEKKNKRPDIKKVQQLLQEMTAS

[7] = target: T1, Interleukin-1 receptor-associated kinase 4 (Homo sapiens); settings: at 10 µM
[8] = target: Insulin receptor-related protein (Homo sapiens) (UniProt P14616); settings: at 1 µM
Sequence of Insulin receptor-related protein (Homo sapiens) (P14616 27-742 limits assumed): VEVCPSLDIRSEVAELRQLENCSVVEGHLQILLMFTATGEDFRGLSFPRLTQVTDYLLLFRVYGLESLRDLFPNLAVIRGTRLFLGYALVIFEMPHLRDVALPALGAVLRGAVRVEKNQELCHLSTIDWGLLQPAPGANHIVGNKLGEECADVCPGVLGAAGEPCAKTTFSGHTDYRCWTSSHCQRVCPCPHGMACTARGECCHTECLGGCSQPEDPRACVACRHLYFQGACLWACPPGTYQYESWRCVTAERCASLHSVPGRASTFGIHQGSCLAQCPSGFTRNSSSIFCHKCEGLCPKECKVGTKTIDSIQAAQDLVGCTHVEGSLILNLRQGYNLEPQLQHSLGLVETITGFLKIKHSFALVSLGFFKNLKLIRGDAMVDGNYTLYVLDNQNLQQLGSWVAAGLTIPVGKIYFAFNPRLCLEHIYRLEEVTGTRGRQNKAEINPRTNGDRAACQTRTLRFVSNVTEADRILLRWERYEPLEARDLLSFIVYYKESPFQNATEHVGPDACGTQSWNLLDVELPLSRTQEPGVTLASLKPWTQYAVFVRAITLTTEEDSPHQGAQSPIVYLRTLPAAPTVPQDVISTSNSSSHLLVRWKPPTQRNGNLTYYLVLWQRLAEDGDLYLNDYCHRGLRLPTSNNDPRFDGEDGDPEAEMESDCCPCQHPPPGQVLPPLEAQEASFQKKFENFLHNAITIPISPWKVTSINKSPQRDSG
Sequence of Insulin receptor-related protein (Homo sapiens) (P14616 747-1297 limits assumed): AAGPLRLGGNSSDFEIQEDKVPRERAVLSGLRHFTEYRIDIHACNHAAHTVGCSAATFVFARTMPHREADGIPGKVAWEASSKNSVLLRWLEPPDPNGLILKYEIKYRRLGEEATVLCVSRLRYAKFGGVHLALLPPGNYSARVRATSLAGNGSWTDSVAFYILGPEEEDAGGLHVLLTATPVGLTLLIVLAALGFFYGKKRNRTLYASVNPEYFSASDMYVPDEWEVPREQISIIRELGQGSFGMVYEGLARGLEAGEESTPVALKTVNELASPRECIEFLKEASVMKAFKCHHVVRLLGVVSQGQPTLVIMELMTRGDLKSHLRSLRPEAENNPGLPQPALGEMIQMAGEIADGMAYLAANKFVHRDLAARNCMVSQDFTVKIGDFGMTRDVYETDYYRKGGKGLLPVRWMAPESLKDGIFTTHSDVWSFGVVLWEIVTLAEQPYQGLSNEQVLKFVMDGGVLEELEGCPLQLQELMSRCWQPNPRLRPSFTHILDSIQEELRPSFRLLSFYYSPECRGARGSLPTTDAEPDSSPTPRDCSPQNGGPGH

[9] = target: Insulin receptor-related protein (Homo sapiens) (UniProt P14616); settings: at 10 µM
[10] = target: T2, Tyrosine-protein kinase ITK/TSK (Homo sapiens) (UniProt Q08881); settings: at 1 µM
T2 sequence (whole entry): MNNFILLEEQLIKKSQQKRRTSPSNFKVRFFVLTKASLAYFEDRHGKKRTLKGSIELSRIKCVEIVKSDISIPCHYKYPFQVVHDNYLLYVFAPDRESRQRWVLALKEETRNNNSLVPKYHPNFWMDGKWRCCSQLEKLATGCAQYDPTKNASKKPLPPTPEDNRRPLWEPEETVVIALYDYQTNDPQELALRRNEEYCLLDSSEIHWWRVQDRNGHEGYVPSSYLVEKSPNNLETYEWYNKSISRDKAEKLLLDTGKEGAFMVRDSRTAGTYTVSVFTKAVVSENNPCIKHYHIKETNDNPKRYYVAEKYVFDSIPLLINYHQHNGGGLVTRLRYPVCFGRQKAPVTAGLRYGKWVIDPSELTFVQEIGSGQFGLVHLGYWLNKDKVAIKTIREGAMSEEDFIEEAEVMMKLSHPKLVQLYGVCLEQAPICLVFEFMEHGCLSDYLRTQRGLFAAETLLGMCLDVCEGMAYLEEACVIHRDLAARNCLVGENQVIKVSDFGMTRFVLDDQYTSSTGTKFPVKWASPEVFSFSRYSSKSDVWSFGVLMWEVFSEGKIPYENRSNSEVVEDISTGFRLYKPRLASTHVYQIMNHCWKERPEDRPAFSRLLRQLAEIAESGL

[11] = target: T2, Tyrosine-protein kinase ITK/TSK (Homo sapiens); settings: at 10 µM
[12] = target: Tyrosine-protein kinase JAK2 (Homo sapiens) (UniProt O60674); settings: at 1 µM
[13] = target: Tyrosine-protein kinase JAK2 (Homo sapiens) (UniProt O60674); settings: at 10 µM
[14] = target: T3, Tyrosine-protein kinase JAK3 (Homo sapiens) (UniProt P52333); settings: at 1 µM
T3 sequence (whole entry): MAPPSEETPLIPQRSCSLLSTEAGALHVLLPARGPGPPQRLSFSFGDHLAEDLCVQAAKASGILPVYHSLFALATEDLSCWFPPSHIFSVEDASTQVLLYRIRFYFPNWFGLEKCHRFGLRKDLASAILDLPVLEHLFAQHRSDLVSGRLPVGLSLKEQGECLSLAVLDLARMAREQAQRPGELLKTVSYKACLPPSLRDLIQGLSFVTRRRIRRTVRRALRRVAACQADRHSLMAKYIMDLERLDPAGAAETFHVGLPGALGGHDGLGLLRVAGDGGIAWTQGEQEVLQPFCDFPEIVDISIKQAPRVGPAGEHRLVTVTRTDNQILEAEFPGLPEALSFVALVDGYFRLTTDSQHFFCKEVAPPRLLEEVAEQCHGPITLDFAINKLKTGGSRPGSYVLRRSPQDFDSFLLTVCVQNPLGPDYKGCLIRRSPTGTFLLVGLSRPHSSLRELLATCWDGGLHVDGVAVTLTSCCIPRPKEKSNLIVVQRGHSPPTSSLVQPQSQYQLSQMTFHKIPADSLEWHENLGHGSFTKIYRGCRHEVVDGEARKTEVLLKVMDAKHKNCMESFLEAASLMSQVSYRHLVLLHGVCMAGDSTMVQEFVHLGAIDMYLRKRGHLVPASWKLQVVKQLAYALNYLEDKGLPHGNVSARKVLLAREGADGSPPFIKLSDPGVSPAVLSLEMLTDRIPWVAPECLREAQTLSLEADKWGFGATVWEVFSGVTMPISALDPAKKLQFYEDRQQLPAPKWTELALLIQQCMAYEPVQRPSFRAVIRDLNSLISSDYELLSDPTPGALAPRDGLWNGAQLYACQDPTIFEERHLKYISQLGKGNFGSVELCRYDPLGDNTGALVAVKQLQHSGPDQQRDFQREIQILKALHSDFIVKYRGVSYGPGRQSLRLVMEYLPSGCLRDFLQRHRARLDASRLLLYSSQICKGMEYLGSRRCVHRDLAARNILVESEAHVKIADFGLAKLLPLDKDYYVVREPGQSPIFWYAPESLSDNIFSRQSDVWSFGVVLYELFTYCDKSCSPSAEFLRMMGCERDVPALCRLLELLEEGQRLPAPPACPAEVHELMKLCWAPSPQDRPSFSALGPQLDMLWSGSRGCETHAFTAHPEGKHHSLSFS

[15] = target: T3, Tyrosine-protein kinase JAK3 (Homo sapiens); settings: at 10 µM
[16] = target: Mitogen-activated protein kinase 8 (Homo sapiens) (UniProt P45983); settings: at 1 µM
Sequence of Mitogen-activated protein kinase 8 (Homo sapiens) (P45983 whole entry): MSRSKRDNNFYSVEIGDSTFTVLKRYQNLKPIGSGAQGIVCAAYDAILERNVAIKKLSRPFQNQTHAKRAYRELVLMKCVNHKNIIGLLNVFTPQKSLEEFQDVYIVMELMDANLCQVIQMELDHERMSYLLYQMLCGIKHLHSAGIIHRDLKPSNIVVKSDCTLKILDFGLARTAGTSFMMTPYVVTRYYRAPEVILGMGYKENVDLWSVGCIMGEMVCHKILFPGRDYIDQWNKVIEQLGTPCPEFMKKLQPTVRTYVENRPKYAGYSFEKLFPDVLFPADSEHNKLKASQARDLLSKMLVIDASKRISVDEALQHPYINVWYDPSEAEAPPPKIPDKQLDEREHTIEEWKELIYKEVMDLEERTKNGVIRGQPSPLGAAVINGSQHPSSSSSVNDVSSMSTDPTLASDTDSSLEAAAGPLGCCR

[17] = target: Mitogen-activated protein kinase 8 (Homo sapiens) (UniProt P45983); settings: at 10 µM
[18] = target: Mitogen-activated protein kinase 9 (Homo sapiens) (UniProt P45984); settings: at 1 µM
Sequence of Mitogen-activated protein kinase 9 (Homo sapiens) (P45984 whole entry, looked up): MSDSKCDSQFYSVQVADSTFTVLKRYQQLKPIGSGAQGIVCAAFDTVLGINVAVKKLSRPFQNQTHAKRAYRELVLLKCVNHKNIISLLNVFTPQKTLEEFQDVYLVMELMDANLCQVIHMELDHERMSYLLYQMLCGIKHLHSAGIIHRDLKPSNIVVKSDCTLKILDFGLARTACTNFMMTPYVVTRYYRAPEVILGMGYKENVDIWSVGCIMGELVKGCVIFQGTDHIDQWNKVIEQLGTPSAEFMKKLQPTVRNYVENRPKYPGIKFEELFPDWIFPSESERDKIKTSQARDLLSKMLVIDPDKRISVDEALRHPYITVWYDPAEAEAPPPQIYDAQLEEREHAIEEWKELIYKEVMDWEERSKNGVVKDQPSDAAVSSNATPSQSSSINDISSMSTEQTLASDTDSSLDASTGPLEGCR

[19] = target: Mitogen-activated protein kinase 9 (Homo sapiens) (UniProt P45984); settings: at 10 µM
[20] = target: Mitogen-activated protein kinase 10 (Homo sapiens) (UniProt P53779); settings: at 1 µM
Sequence of Mitogen-activated protein kinase 10 (Homo sapiens) (P53779 whole entry): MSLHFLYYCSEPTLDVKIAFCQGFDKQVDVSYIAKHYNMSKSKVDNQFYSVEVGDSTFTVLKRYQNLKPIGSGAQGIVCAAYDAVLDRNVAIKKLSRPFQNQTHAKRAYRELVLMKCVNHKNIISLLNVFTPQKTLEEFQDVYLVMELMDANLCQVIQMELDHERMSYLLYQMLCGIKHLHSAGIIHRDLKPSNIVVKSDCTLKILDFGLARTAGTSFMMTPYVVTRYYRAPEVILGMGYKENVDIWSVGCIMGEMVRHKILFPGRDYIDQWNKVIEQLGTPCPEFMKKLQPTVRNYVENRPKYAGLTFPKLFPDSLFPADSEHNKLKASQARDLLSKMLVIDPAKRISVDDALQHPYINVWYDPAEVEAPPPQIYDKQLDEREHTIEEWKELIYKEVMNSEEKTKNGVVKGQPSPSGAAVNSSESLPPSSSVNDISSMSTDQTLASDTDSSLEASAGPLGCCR

Sequence of Insulin receptor (Homo sapiens) (P06213 28-758 limits assumed): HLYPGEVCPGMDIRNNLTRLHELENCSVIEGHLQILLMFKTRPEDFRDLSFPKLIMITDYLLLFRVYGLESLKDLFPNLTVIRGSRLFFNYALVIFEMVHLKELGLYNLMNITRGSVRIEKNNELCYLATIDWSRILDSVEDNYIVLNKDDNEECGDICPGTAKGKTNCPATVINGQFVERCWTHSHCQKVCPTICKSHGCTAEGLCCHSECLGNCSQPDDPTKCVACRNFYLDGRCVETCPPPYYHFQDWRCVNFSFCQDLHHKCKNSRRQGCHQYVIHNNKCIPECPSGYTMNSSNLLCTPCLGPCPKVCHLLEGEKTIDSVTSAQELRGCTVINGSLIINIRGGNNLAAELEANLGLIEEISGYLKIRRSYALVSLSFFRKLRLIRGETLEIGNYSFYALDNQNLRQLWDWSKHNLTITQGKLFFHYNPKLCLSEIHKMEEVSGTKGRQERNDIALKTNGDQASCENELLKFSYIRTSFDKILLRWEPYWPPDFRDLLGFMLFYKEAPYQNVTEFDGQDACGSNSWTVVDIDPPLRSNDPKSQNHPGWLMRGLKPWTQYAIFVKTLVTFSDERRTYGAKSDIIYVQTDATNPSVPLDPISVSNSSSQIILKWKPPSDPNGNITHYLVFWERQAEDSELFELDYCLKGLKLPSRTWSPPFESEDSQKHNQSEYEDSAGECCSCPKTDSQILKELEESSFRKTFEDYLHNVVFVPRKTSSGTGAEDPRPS
Sequence of Insulin receptor (Homo sapiens) (P06213 763-1382 limits assumed): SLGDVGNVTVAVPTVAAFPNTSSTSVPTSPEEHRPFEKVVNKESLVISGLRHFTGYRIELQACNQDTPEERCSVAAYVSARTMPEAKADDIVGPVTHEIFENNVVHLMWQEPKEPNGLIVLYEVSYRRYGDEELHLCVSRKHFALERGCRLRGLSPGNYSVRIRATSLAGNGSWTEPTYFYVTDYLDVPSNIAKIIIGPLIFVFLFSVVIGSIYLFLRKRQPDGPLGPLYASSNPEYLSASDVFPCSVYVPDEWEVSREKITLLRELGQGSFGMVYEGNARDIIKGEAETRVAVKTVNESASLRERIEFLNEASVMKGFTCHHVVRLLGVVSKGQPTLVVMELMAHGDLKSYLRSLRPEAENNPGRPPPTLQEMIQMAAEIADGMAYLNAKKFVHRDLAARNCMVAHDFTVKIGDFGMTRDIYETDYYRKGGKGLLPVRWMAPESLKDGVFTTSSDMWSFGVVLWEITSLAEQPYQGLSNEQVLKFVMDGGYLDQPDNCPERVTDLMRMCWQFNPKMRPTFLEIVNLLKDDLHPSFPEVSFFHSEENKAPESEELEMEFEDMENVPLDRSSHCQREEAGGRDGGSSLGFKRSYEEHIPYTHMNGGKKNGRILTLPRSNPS

SMILES | residual activity [1] | residual activity [2] | residual activity [3] | residual activity [4] | residual activity [5] | residual activity [6] | residual activity [7] | residual activity [8] | residual activity [9] | residual activity [10] | residual activity [11] | residual activity [12] | residual activity [13] | residual activity [14] | residual activity [15] | residual activity [16] | residual activity [17] | residual activity [18] | residual activity [19] | residual activity [20]
N#C/C(=C(\N)Sc1ccc(N)cc1)c1ccccc1C(F)(F)F | 102% | 102% | 92% | 91% | 112% | 83% | 81% | 105% | 101% | 100% | 96% | 99% | 98% | 101% | 101% | 95% | 100% | 93% | 103% | 114%
Oc1n[nH]c2nnc(-c3c(-c4ccccc4)nn4ccccc34)cc12 | 12% | 89% | 75% | 99% | 103% | 75% | 89% | 25% | 2% | 99% | 102% | 99% | 102% | 104% | 100% | 96% | 87% | 93% | 92% | 52%
CC(=O)c1ccc(N2CCOCC2)cc1O | 81% | 104% | 97% | 105% | 95% | 95% | 98% |  |  | 97% | 97% | 102% | 96% | 102% | 105% | 104% | 80% | 101% | 103% | 88%
COc1cc2ncnc(Nc3ccc(Oc4ccccc4)cc3)c2cc1OC | 98% | 93% | 91% | 87% | 79% | 98% | 79% | 82% | 81% | 86% |  | 118% | 148% | 93% | 113% | 106% | 110% | 121% | 98% | 83%
CCC(=O)Nc1ccc2ncnc(Nc3cccc(Br)c3)c2c1 | 79% | 102% | 100% | 89% | 83% | 96% | 91% | 111% | 79% | 106% | 102% | 89% | 107% | 99% | 100% | 94% | 76% | 105% | 89% | 72%
COc1cc2ncnc(Nc3ccc(NC(=O)c4ccccc4)cc3)c2cc1OC | 92% | 105% |  | 100% | 99% |  | 97% |  | 79% |  | 99% |  |  | 102% |  |  |  | 109% | 108% | 
Ic1cccc(CSc2nnc(-c3ccncc3)o2)c1 | 82% | 95% | 92% | 91% | 94% | 55% | 41% | 112% | 101% | 93% | 95% | 86% | 104% | 102% | 89% | 93% | 84% | 90% | 96% | 73%
CN(C)CCCn1cc(C2=C(c3c[nH]c4ccccc34)C(=O)NC2=O)c2ccccc21 | 100% | 100% | 72% | 111% | 89% | 121% | 53% | 137% | 75% |  |  | 121% | 90% |  |  | 111% |  |  |  | 117%
O=c1cc(-c2cccc3c2Sc2ccccc2S3)oc(N2CCOCC2)c1 | 136% | 98% | 99% | 102% |  | 100% | 98% | 119% | 96% | 105% | 99% | 98% | 111% | 114% | 113% | 108% | 97% | 103% | 100% | 91%
Cc1cncc2cccc(S(=O)(=O)N3CCCN(C(=O)CN)C[C@H]3C)c12 | 70% | 97% | 76% | 82% | 67% |  |  |  |  |  |  |  |  | 92% |  | 95% | 82% |  | 79% | 72%
Cc1nc2cc3nc(-c4cccs4)cnc3cc2n1C | 101% | 106% | 95% | 110% | 90% | 111% | 70% | 130% | 100% | 108% | 71% | 113% | 106% | 105% | 106% | 114% | 100% | 106% | 106% | 119%
CO[C@@H]1[C@H](N(C)C(=O)c2ccccc2)C[C@H]2O[C@]1(C)n1c3ccccc3c3c4c(c5c6ccccc6n2c5c31)C(=O)NC4 |  | 80% | 72% | 85% | 74% | 53% | 47% | 98% | 57% | 56% | 31% | 7% | 2% | 1% | 1% | 92% | 67% | 99% | 91% | 50%
Cc1cccc(-c2[nH]c(C(C)(C)C)nc2-c2ccc3c(c2)OCO3)n1 | 89% |  |  | 87% | 75% |  |  | 104% | 88% | 96% | 103% |  |  |  |  |  | 97% |  | 94% | 90%
